Results: PubChem BioAssay (Tox21)
Inconclusive results are not listed. Calls of active or inactive are those of the source. Unless noted, calls come from the whole dose curve; as a rule, active = well fitted curve in the direction sought with a large enough effect in the repeat runs; inconclusive = weak or mixed curves; inactive = no such curve, though single readings can be large; an effect the other way counts as inactive or inconclusive.

Key:
[1] = qHTS assay to identify small molecule antagonists of the estrogen related receptor signaling pathway with the pleiotropic PPARgamma coactivator (PGC) from Tox21 10K library - cell viability counter screen (AID 1224840; active = well fitted cell-killing curve with a large enough effect in the repeat runs, not every such curve was filed as active; note: nearly all actives have a fitted effect of over 40% in size)
Summary of the method: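 Following seeding of 2,000 PGC/ERR cells/well and 6 hours' incubation, test compounds were delivered in DMSO. The plates then sat 17.5 hours at 37 C before a fluorogenic live-cell protease reagent (CellTiter-Fluor) was read after 30 min.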

[2] = molecular target: Thyrotropin receptor (Homo sapiens) (UniProt P16473); assay: qHTS assay to identify small molecule agonists of the thyroid stimulating hormone receptor (TSHR) signaling pathway (AID 1224843; calls by dose curve; note: nearly all actives have a fitted effect of over 45% in size)
Sequence of Thyrotropin receptor (Homo sapiens) (P16473 whole entry, looked up): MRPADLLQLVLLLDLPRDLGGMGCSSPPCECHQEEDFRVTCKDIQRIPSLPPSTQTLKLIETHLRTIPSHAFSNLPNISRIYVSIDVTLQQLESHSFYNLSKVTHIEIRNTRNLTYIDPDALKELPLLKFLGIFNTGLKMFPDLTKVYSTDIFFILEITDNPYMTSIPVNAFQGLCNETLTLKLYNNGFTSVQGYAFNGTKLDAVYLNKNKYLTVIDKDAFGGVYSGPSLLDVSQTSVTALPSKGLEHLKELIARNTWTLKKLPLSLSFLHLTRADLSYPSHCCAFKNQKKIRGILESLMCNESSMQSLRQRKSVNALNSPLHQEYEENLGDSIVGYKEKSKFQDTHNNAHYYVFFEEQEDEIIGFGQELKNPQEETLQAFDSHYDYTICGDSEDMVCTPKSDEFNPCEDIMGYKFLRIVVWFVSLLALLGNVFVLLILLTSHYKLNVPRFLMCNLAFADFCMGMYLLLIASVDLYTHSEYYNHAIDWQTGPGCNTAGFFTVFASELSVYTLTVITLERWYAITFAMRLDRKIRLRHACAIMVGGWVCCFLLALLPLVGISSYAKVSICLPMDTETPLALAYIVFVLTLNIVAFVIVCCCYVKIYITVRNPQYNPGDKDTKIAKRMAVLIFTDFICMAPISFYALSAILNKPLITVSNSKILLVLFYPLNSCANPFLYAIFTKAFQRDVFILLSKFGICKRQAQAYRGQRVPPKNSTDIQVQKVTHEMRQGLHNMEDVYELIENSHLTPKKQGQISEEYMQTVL
Summary of the method: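 TSHR-HEK293 cells in agonist mode, 30 min room-temperature step, then cAMP measured by competitive HTRF (cAMP-d2 with anti-cAMP cryptate) after 1 h at room temperature. Tested at 15 concentrations in triplicate.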

[3] = qHTS assay to identify small molecule agonists of the hypoxia (HIF-1) signaling pathway - cell viability counter screen (AID 1224844; calls by dose curve; note: nearly all actives have a fitted effect of over 50% in size)
Summary of the method: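 Cells (HRE-bla ME-180, 2,000 per well) sat 5 hrs at 37C, got compound for 17 hrs, were read for CCF4-AM FRET, and were finally lysed with CellTiter-Glo for a 30 min room-temperature luminescence read.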

[4] = qHTS assay to identify small molecule agonists of H2AX (AID 1224845; active = well fitted activation curve with a large enough effect in the signal ratio in the repeat runs, not every such curve was filed as active; the % refers to the signal ratio)
Summary of the method: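 Wild-type CHO-K1 cells, plated overnight, exposed 3hr at 37C to 15 concentrations (0.76% DMSO final). Lysed, then HTRF anti-pH2AX (S139) cryptate and anti-H2AX-d2 antibodies, 24 hr room temperature; 665/620 nm emission read.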

[5] = qHTS assay to identify small molecule agonists of the hypoxia (HIF-1) signaling pathway (AID 1224846; active = well fitted activation curve with a large enough effect in the signal ratio in the repeat runs, not every such curve was filed as active; the % refers to the signal ratio)
Summary of the method: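 A low-serum medium (0.5% dialyzed FBS) holding 2,000 HRE-bla ME-180 cells per well is preincubated for 5 hrs, dosed with compounds by pintool, and kept a further 17 hrs at 37C, 5% CO2 before CCF4-AM FRET detection of beta-lactamase.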

[6] = qHTS assay to identify small molecule agonists of H2AX - cell viability counter screen (AID 1224847; calls by dose curve; note: top concentration of the series differs between compounds; nearly all actives have a fitted effect of over 30% in size)
Summary of the method: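 Counter-screen for viability: CellTiter-Glo ATP luminescence read after 3 h compound treatment (15-point titration, 0.76% DMSO final) of CHO-K1 cells at 37C, with 30 min room-temperature reagent incubation.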

[7] = qHTS RealTime-Glo MT Cell Viability Assay in HepG2 cells - 24 hour (AID 1224867); note: nearly all actives have a fitted effect of over 50% in size
Summary of the method: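 Luminescence read-out: viable HepG2 cells reduce a prosubstrate to a NanoLuc substrate, giving a signal proportional to live cell number. Reads taken at 0, 8, 16, 24, 32 and 40 h of compound exposure at 37 C.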

[8] = qHTS RealTime-Glo MT Cell Viability Assay in HEK293 cells - 32 hour (AID 1224868); note: top concentration of the series differs between compounds; nearly all actives have a fitted effect of over 50% in size
Summary of the method: (§1)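 Nonlytic real-time viability readout: viable cells convert prosubstrate to NanoLuc substrate, giving luminescence proportional to live cell number. HEK293, 600 cells/well, compound added after 5 h, continuous culture at 37 C.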

[9] = A CellTox Green Cytotoxicity Assay to monitor cytotoxicity in HEK293 cells - 0 hour (AID 1224869); note: nearly all actives have a fitted effect of over 50% in size
Summary of the method: (§2)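 Fluorescence intensity, read at 0, 8, 16, 24, 32 and 40 h of compound treatment, reflected dye binding to DNA of dead HEK293 cells; compounds (23 nL, DMSO) were added 5 h after plating cells with reagent.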

[10] = qHTS RealTime-Glo MT Cell Viability Assay in HepG2 cells - 40 hour (AID 1224870); note: nearly all actives have a fitted effect of over 50% in size
Summary of the method: (§3)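 HepG2 cells (600/well) mixed with RealTime-Glo MT reagent, settled 5 h at 37 C/5% CO2 before compound addition. Nonlytic NanoLuc luminescence from viable-cell prosubstrate reduction read repeatedly during 40 h treatment at 37 C.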

[11] = qHTS RealTime-Glo MT Cell Viability Assay in HEK293 cells - 16 hour (AID 1224872)
Summary of the method: as §1

[12] = qHTS RealTime-Glo MT Cell Viability Assay in HepG2 cells - 8 hour (AID 1224873); note: nearly all actives have a fitted effect of over 55% in size
Summary of the method: as §3

[13] = qHTS RealTime-Glo MT Cell Viability Assay in HEK293 cells - 40 hour (AID 1224874); conditions: RealTime-Glo luminescence; max response: active compounds read low; note: nearly all actives have a fitted effect of over 50% in size
Summary of the method: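 Viable HEK293 cells reduce a cell-permeant prosubstrate; the product diffuses out and is consumed by NanoLuc in the medium to give light. Compounds went in after a 5 h incubation and plates were read over the treatment course.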

[14] = A CellTox Green Cytotoxicity Assay to monitor cytotoxicity in HepG2 cells - 16 hour (AID 1224876); note: nearly all actives have a fitted effect of over 45% in size
Summary of the method: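 Using 1536-well format, dye-containing HepG2 suspension was seeded, allowed 5 h at 37 C/5% CO2, dosed by pintool with compounds, positive and negative controls, and imaged for fluorescence across 40 h.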

[15] = A CellTox Green Cytotoxicity Assay to monitor cytotoxicity in HEK293 cells - 40 hour (AID 1224871); note: nearly all actives have a fitted effect of over 45% in size
Summary of the method: as §2

[16] = A CellTox Green Cytotoxicity Assay to monitor cytotoxicity in HEK293 cells - 24 hour (AID 1224875); note: series mostly up to about 77 µM; nearly all actives have a fitted effect of over 45% in size
Summary of the method: as §2
% is set by controls: 0 for no effect and ±100 for the full control effect.

O=NN(CCCl)C(=O)NC1CCCCC1
inactive: outcome [1] | outcome [2] | outcome [3] | outcome [4] | outcome [5] | outcome [6] | outcome [7] | Potency [8] | Potency [9] | outcome [10] | Potency [11] | outcome [12] | max response [13] 1.88% | Potency [14]

CCCCCC/C=C/C(=O)OC
inactive: outcome [1] | outcome [2] | outcome [3] | outcome [4] | outcome [5] | outcome [6] | outcome [7] | Potency [8] | Potency [9] | outcome [10] | Potency [11] | outcome [12]

Nc1nnnn1-c1ccccc1
inactive: outcome [1] | outcome [2] | outcome [3] | outcome [4] | outcome [5] | outcome [6] | outcome [7] | Potency [8] | Potency [9] | Potency [15] | Potency [11] | outcome [12] | max response [13] 0.0553% | Potency [16]

OCC1(CO)COCOC1
inactive: outcome [1] | outcome [2] | outcome [3] | outcome [4] | outcome [5] | outcome [6] | outcome [7] | Potency [8] | Potency [9] | outcome [10] | Potency [15] | outcome [12] | max response [13] -1.51% | Potency [14]

CC(=O)OCC(=O)Nc1cc(C#N)cc(NC(=O)COC(C)=O)c1Cl
inactive: outcome [1] | outcome [2] | outcome [3] | outcome [4] | outcome [5] | outcome [6] | outcome [7] | Potency [8] | Potency [9] | Potency [15] | Potency [11] | outcome [12] | max response [13] 0.686% | Potency [16] | Potency [14]

CC(C)CCOC(=O)c1ccccc1
inactive: outcome [1] | outcome [2] | outcome [3] | outcome [4] | outcome [5] | outcome [6] | outcome [7] | Potency [8] | Potency [9] | outcome [10] | Potency [11] | outcome [12] | max response [13] -0.72% | Potency [14]

CC(C)Nc1ccccc1
inactive: outcome [1] | outcome [2] | outcome [3] | outcome [4] | outcome [5] | outcome [6] | outcome [7] | Potency [8] | Potency [9] | Potency [15] | Potency [11] | outcome [12] | max response [13] 3.46% | Potency [16] | Potency [14]

CC(C)C1OCCN1CCOC(=O)NCCCCCCNC(=O)OCCN1CCOC1C(C)C (centres undefined)
inactive: outcome [1] | outcome [2] | outcome [3] | outcome [4] | outcome [5] | outcome [6] | outcome [7] | Potency [8] | Potency [9] | Potency [15] | Potency [11] | outcome [12] | max response [13] 1.59% | Potency [16] | Potency [14]

COCCc1ccccn1
inactive: outcome [1] | outcome [2] | outcome [3] | outcome [4] | outcome [5] | outcome [6] | outcome [7] | Potency [8] | Potency [9] | Potency [15] | outcome [12] | max response [13] -3.81% | Potency [16] | Potency [14]

CC1CC(=O)CC(C)(C)C1 (centres undefined)
inactive: outcome [1] | outcome [2] | outcome [3] | outcome [4] | outcome [5] | outcome [6] | outcome [7] | Potency [8] | Potency [9] | outcome [10] | Potency [15] | outcome [12] | max response [13] -1.21% | Potency [16] | Potency [14]

CC(C)NCC(O)c1ccc2ccccc2c1 (centres undefined)
inactive: outcome [1] | outcome [2] | outcome [3] | outcome [4] | outcome [5] | outcome [6] | outcome [7] | Potency [8] | Potency [9] | Potency [15] | Potency [11] | outcome [12] | max response [13] -5.31% | Potency [16] | Potency [14]

COc1cc(/C=C/C(N)=O)cc(OC)c1OC
inactive: outcome [1] | outcome [2] | outcome [3] | outcome [4] | outcome [5] | outcome [6] | outcome [7] | Potency [8] | Potency [9] | outcome [10] | outcome [12] | max response [13] -21.8% | Potency [16] | Potency [14]

CCCSSCCC
inactive: outcome [1] | outcome [2] | outcome [3] | outcome [4] | outcome [5] | outcome [6] | outcome [7] | Potency [8] | Potency [9] | outcome [10] | Potency [11] | outcome [12] | max response [13] 2.19% | Potency [16] | Potency [14]

CCCCCCCCCCCCCCCCCCOCCO
inactive: viability change, negative = cytotoxic [1] -0.639% [at 19 µM] | activation [2] -2.81% [at 19 µM] | activity change, negative = cytotoxicity [3] 16.8% [at 15.8 µM] | activation (H2AX phosphorylation) [4] -3.63% [at 31.6 µM] | activation [5] 0.444% [at 15.8 µM] | activity change, negative = cytotoxicity [6] -6.52% [at 31.6 µM] | activity change, negative = cytotoxicity [7] -2.19% [at 15.8 µM] | activity change, negative = cytotoxic [8] -2.29% [at 15.8 µM] | cytotoxicity [9] 1.2% [at 15.8 µM] | cytotoxicity increase [15] 8.77% [at 15.8 µM] | viability change, negative = cytotoxic [12] -3.15% [at 15.8 µM] | max response [13] -1.04% | activity change [16] 5.76% [at 15.8 µM, active compounds read high] | cytotoxicity increase [14] 0.179% [at 15.8 µM]

O=[N+]([O-])c1c(Cl)cc(Cl)cc1Cl
inactive: outcome [1] | outcome [2] | outcome [3] | outcome [4] | outcome [5] | outcome [6] | outcome [7] | Potency [8] | Potency [9] | outcome [10] | Potency [11] | outcome [12] | max response [13] -1.77% | Potency [14]
